# Test results reported in PubChem BioAssay (EPA / NIEHS).
# Inconclusive results are not listed. Some compounds were tested as several samples or in several runs, with calls that do not always agree. Calls of active or inactive are those of the source. How the source made its calls, unless noted: active means hit-call score of the fitted dose curve at least 0.9, where 1 is the maximum; inconclusive means response in the unintended direction; inactive means score below 0.9.
# Test system: IYD (gene 389434)
# Experiment: CCTE_GLTED_hIYD: CCTE's human Iodotyrosine Deiodinase (xIYD) Inhibition Assay, Great Lakes Toxicology and Ecology Division (GLTED) Lab (AID 2284317)
# Details: not given
# Experimental: CCTE_GLTED_hIYD is a cell-free, single-readout assay that uses human iodotyrosine deiodinase (hIYD) enzyme produced with baculovirus-insect cell system. The assay is based on iodide release measured by the Sandell-Kolthoff method and is run in 96-well plate format with assay plates run in triplicate (n=3) with measurements taken at 3 hours after chemical dosing. Platewise-normalization was used based on positive control (3-Nitro-L-tyrosine, MNT) and negative/solvent controls (DMSO, NaOH).CCTE_GLTED_hIYD is the assay component measured from the CCTE_GLTED_hIYD assay. It measures substrate involved in regulation of catalytic activity using spectrophotometry. The assay measures the deiodination activity of human IYD on the substrate monoiodotyrosine (MIT). After 3h incubation of substrate, enzyme, and test chemical, the components are applied to a 96-well Dowex column. Free iodide is not retained by the column and is separated from interfering assay components. The free iodide is measured by the Sandell-Kolthoff reaction in which the rate of reduction of cerium (Ce+4 to Ce+3) by arsenic (As+3 to As+5) is increased by the presence of iodide. This is observed as the loss of yellow color in the reaction and the quantified by the change in absorbance at 420 nm. The change in reaction rate is proportional to the amount of iodide present.Data from the assay component CCTE_GLTED_hIYD was analyzed at the assay endpoint CCTE_GLTED_hIYD in the positive analysis fitting direction relative to DMSO as the negative control and baseline of activity. Using a type of enzyme reporter, loss-of-signal activity can be used to understand iodotyrosine deiodinase activity. To generalize the intended target to other relatable targets, this assay endpoint is annotated to the 'dehalogenase' intended target family, where the subfamily is 'iodotyrosine deiodinase'.
# Human thyroxine binding globulin (TBG) assay, developed at Great Lakes Toxicology and Ecology Division (GLTED) within the EPA's Center for Computational Toxicology and Exposure (CCTE), is designed to test the chemicals' ability to displace T4 from the TBG protein. The method used was largely based on Montano et al. (2012). This work describes the utilization of ANSA fluorescence when bound to the protein to approximate binding affinity of chemicals through a reduction of fluorescence when ANSA is displaced. This assay was conducted in 96-well plates with an incubation at 4C for 2 hours in a final volume of 200 uL. Final assay conditions included 0.0625 uM TBG, 0.6 uM ANSA, and 0.5% DMSO in 0.1 M phosphate buffer, pH=7.5.
Structure (SMILES),outcome,AC50
CC(C)Oc1cccc(NC(=O)c2ccccc2C(F)(F)F)c1,inactive,–
CC(C)NC(=O)N1CC(=O)N(c2cc(Cl)cc(Cl)c2)C1=O,inactive,–
CCC(C)n1c(=O)[nH]c(C)c(Br)c1=O (stereo not given),inactive,–
CCN(CC)C(=O)C(C)Oc1cccc2ccccc12 (stereo not given),inactive,–
OC(c1ccc(Cl)cc1)(c1ccc(Cl)cc1)C(Cl)(Cl)Cl,–,100 µM (active)

# Test system: not listed separately
# Experiment: CCTE_Mundy_HCI_iCellGluta_NOG_NeuriteLength: CCTE's Neurite Outgrowth Assay in iCellGluta cells for Neurite Length, Mundy Lab (AID 2284318)
# Details: not given
# Summary of the method: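 Automated high-content imaging of betaIII-tubulin (Alexa Fluor-488) and Hoechst-stained cells gave neurite length, normalized to the DMSO baseline.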
Structure (SMILES),outcome,AC50
CC1(C)C(C=C(Cl)Cl)C1C(=O)OC(C#N)c1cccc(Oc2ccccc2)c1 (stereo not given),inactive,–
CN/C(=N\[N+](=O)[O-])NCc1cnc(Cl)s1,inactive,–
CCSC(=O)N1CCCCCC1,inactive,–
CO/N=C(/C1=NOCCO1)c1ccccc1Oc1ncnc(Oc2ccccc2Cl)c1F,–,9.92 µM (active)
CS(=O)(=O)c1cc(C(F)(F)F)ccc1C(=O)c1cnoc1C1CC1,inactive,–
C=C(C)CN(CC)c1c([N+](=O)[O-])cc(C(F)(F)F)cc1[N+](=O)[O-],–,22.1 µM (active)
CNC(=O)Oc1cccc2ccccc12,inactive,–
COP(=S)(OC)SCn1nnc2ccccc2c1=O,–,21.9 µM (active)
CCNC(=O)NC(=O)C(C#N)=NOC,inactive,–
Cc1c(COC(=O)[C@@H]2[C@H](/C=C(\Cl)C(F)(F)F)C2(C)C)cccc1-c1ccccc1,–,10.8 µM (active)
COC(=O)N(C(=O)N1CO[C@@]2(C(=O)OC)Cc3cc(Cl)ccc3C2=N1)c1ccc(OC(F)(F)F)cc1,inactive,–
N#CN=C1SCCN1Cc1ccc(Cl)nc1,inactive,–
CC(C)(C)C(=O)C(Oc1ccc(Cl)cc1)n1cncn1 (stereo not given),inactive,–
CS(=O)(=O)c1ccc(C(=O)C2C(=O)CCCC2=O)c([N+](=O)[O-])c1,inactive,–
O=C(Nc1ccccc1-c1ccc(Cl)cc1)c1cccnc1Cl,inactive,23.7 µM (active)

# Test system: not listed separately
# Experiment: CCTE_Deisenroth_5AR_NBTE_donor: CCTE's 5alpha-reductase NanoBRET Target Engagement Assay […], Deisenroth Lab (AID 2284319; active means hit-call score of the fitted dose curve at least 0.9, where 1 is the maximum; inactive means score below 0.9)
# Details: actives raise or lower the signal
# Summary of the method: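 HEK293T cells transiently expressing SRD5A2-NanoLuc, exposed 5 h to chemicals (8 points, 10 nM - 29.9 uM), with testosterone tracer for the final 2 h. Donor luminescence at 460 nm read after Nano-Glo substrate plus extracellular NanoLuc inhibitor; bidirectional fit versus DMSO.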
row,Structure (SMILES),outcome
1,Cc1ccc(N=CN(C)C=Nc2ccc(C)cc2C)c(C)c1,inactive
2,O=C1C2CC=CCC2C(=O)N1SC(Cl)(Cl)Cl (stereo not given),inactive
3,COP(=S)(OC)SCn1nnc2ccccc2c1=O,inactive
4,CC1(C)CCC(=Cc2ccc(Cl)cc2)C1(O)Cn1cncn1 (stereo not given),inactive

# Test system: not listed separately
# Experiment: CCTE_Deisenroth_5AR_NBTE_acceptor: CCTE's 5alpha-reductase NanoBRET Target Engagement Assay - Autofluorescence Screen, Deisenroth Lab (AID 2284321; active means hit-call score of the fitted dose curve at least 0.9, where 1 is the maximum; inactive means score below 0.9;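 further: compound fluorescence in the acceptor channel under 460 nm excitation flags autofluorescence artifacts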)
# Details: actives raise or lower the signal
# Summary of the method: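 Using three independent plate-reader runs, nominal 100 uM chemicals were checked for intrinsic fluorescence (ex 460 nm). DMSO defined the baseline for bidirectional fitting.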
row,Structure (SMILES),outcome
1,Cc1ccc(N=CN(C)C=Nc2ccc(C)cc2C)c(C)c1,inactive
2,O=C1C2CC=CCC2C(=O)N1SC(Cl)(Cl)Cl (stereo not given),inactive
3,COP(=S)(OC)SCn1nnc2ccccc2c1=O,inactive
4,CC1(C)CCC(=Cc2ccc(Cl)cc2)C1(O)Cn1cncn1 (stereo not given),inactive

# Test system: SRD5A2 (gene 6716)
# Experiment: CCTE_Deisenroth_5AR_NBTE_ratio: CCTE's 5alpha-reductase NanoBRET Target Engagement Assay - Ratio, Deisenroth Lab (AID 2284322; active means hit-call score of the fitted dose curve at least 0.9, where 1 is the maximum; inactive means score below 0.9)
# Details: actives raise or lower the signal
# Summary of the method: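 SRD5A2-NanoLuc HEK293T; cmpd 10 nM-29.9 uM, 3 h preinc + testosterone tracer 2 h; NanoBRET ratio 650/460; bidirectional fit vs DMSO.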
row,Structure (SMILES),outcome
1,Cc1ccc(N=CN(C)C=Nc2ccc(C)cc2C)c(C)c1,inactive
2,O=C1C2CC=CCC2C(=O)N1SC(Cl)(Cl)Cl (stereo not given),inactive
3,COP(=S)(OC)SCn1nnc2ccccc2c1=O,inactive
4,CC1(C)CCC(=Cc2ccc(Cl)cc2)C1(O)Cn1cncn1 (stereo not given),inactive

# Test system: not listed separately
# Experiment: TAMU_PeakParms_SingleDonor1434_Asystole: Texas A&M University (TAMU) 1.5-hr Human Induced Pluripotent Stem Cell (iPSC)-derived Cardiomyocytes Calcium (Ca+2) Flux Assay for Cardiotoxicity: Asystole (quiescence of beating) (AID 2284328)
# Details: not given
# Summary of the method: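 Donor 1434 iPSC-cardiomyocytes exposed 90 min at 37C, 5% CO2, to 0.2, 1, 10 and 100 uM in 0.5% DMSO. Ca2+ dye fluorescence gave average peak frequency; POD is EC95, a 95% beat-rate drop versus controls.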
row,Structure (SMILES),outcome
1,CCCCC(C#N)(Cn1cncn1)c1ccc(Cl)cc1 (stereo not given),inactive
2,O=C1C2CC=CCC2C(=O)N1SC(Cl)(Cl)Cl (stereo not given),inactive
3,CNC(=O)Oc1cccc2ccccc12,inactive

# Test system: not listed separately
# Experiment: IUF_NPC1_cytotoxicity_72hr: Cytotoxicity Assessment at 72 hours in the Leibniz Research Institute for Environmental Medicine (IUF) Neural Progenitor Cell Proliferation Assay (NPC1) (AID 2284332);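 further: rising LDH signal means more cytotoxicity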
# Details: not given
# Summary of the method: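 LDH in supernatant, resazurin→resorufin fluorescence (RFU), 72 h exposure, no re-dosing. Cells: primary hNPC spheres, one per well, EGF+FGF medium, 37C/5% CO2, pH 7.2-7.6. Fit: positive direction vs baseline and dynamic range.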
row,Structure (SMILES),outcome
1,CC1(C)C(C=C(Cl)Cl)C1C(=O)OC(C#N)c1cccc(Oc2ccccc2)c1 (stereo not given),inactive
2,CN/C(=N\[N+](=O)[O-])NCc1cnc(Cl)s1,inactive
3,CCSC(=O)N1CCCCCC1,inactive
4,CS(=O)(=O)c1cc(C(F)(F)F)ccc1C(=O)c1cnoc1C1CC1,inactive
5,CCOP(=O)(OCC)Oc1nc(Cl)c(Cl)cc1Cl,inactive
6,C=C(C)CN(CC)c1c([N+](=O)[O-])cc(C(F)(F)F)cc1[N+](=O)[O-],inactive
7,CNC(=O)Oc1cccc2ccccc12,inactive
8,COP(=S)(OC)SCn1nnc2ccccc2c1=O,inactive
9,CCNC(=O)NC(=O)C(C#N)=NOC,inactive
10,Cc1c(COC(=O)[C@@H]2[C@H](/C=C(\Cl)C(F)(F)F)C2(C)C)cccc1-c1ccccc1,inactive
11,COC(=O)N(C(=O)N1CO[C@@]2(C(=O)OC)Cc3cc(Cl)ccc3C2=N1)c1ccc(OC(F)(F)F)cc1,inactive
12,N#CN=C1SCCN1Cc1ccc(Cl)nc1,inactive
13,CC(C)(C)C(=O)C(Oc1ccc(Cl)cc1)n1cncn1 (stereo not given),inactive
14,O=C(Nc1ccccc1-c1ccc(Cl)cc1)c1cccnc1Cl,inactive

# Test system: not listed separately
# Experiment: CCTE_Mundy_HCI_iCellGluta_NOG_NeuronCount: CCTE's Neurite Outgrowth Assay in iCellGluta cells for Neuron Count, Mundy Lab (AID 2284340);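 further: cells fixed about 48 h after compound addition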
# Details: not given
# Summary of the method: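 Neuron count read by automated high-content imaging of Hoechst 33342 and betaIII-tubulin/Alexa Fluor-488 labelling in human iPSC glutamatergic neurons. Activity fitted relative to DMSO.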
Structure (SMILES),outcome,AC50
CC1(C)C(C=C(Cl)Cl)C1C(=O)OC(C#N)c1cccc(Oc2ccccc2)c1 (stereo not given),inactive,–
CN/C(=N\[N+](=O)[O-])NCc1cnc(Cl)s1,inactive,–
CCSC(=O)N1CCCCCC1,inactive,–
CO/N=C(/C1=NOCCO1)c1ccccc1Oc1ncnc(Oc2ccccc2Cl)c1F,–,39.4 µM (active)
CS(=O)(=O)c1cc(C(F)(F)F)ccc1C(=O)c1cnoc1C1CC1,inactive,–
C=C(C)CN(CC)c1c([N+](=O)[O-])cc(C(F)(F)F)cc1[N+](=O)[O-],–,31.1 µM (active)
CNC(=O)Oc1cccc2ccccc12,inactive,–
COP(=S)(OC)SCn1nnc2ccccc2c1=O,–,24.4 µM (active)
CCNC(=O)NC(=O)C(C#N)=NOC,inactive,–
Cc1c(COC(=O)[C@@H]2[C@H](/C=C(\Cl)C(F)(F)F)C2(C)C)cccc1-c1ccccc1,–,12.8 µM (active)
COC(=O)N(C(=O)N1CO[C@@]2(C(=O)OC)Cc3cc(Cl)ccc3C2=N1)c1ccc(OC(F)(F)F)cc1,inactive,–
N#CN=C1SCCN1Cc1ccc(Cl)nc1,inactive,–
CC(C)(C)C(=O)C(Oc1ccc(Cl)cc1)n1cncn1 (stereo not given),inactive,–
O=C(Nc1ccccc1-c1ccc(Cl)cc1)c1cccnc1Cl,inactive,50 µM (active)
